# Measurements as given in PubChem BioAssay (NCI).
# Values joined by “and” are separate entries in the source; they are usually repeats but may differ in a detail not shown here. Equal entries are not always repeated. About 83,000 compounds went through this panel and 20% of them were active in at least one assay; those are over-represented in the sample as a whole.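 Percent growth is the endpoint: 0 to 100 indicates growth inhibition (40 means 60% inhibition), 0 means no net growth, and negative values indicate cell death.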 Unmarked numbers belong to inactive results. Active and inactive are the calls of the source. How the source made its calls: active means growth percent below 10; inactive means the rest.
# Tested on: MDA-MB-468 breast
# Experiment: NCI-60 one-dose screen, 48 h (100 = growth as untreated, 0 = no growth, -100 = all killed)
# Settings: 10 µM unless noted
row,Structure (SMILES),growth
1,[Cl][Hg][n]1cnc2c(Cl)c(Cl)c(Cl)cc21,115%
2,Oc1c(Br)cc(Br)cc1Br.[Cu+2],102%
3,CN1CCC(O)(c2ccc(F)cc2)C(C(=O)c2ccc(F)cc2)C1 (stereo not given),44.2%
4,NC(=S)c1cn(C2OC(CO)C(O)C2O)c2ncnc(N)c12 (stereo not given),-43.2% (active)
5,NC(=O)c1cc([N+](=O)[O-])c(Cl)c([N+](=O)[O-])c1,19.8%
6,CC1(CF)NC(=O)NC1=O (stereo not given),113%
7,O=C(O)C(Cl)(Cl)C(F)(F)F,106%
8,O=[N+]([O-])c1ccc(F)c([N+](=O)[O-])c1F,98.6%
9,N#CC1C(C#N)C2CCC1C1C2N1c1ccccc1 (stereo not given),102%
10,COc1cc(C2(C#N)CCN(C)CC2)cc(OC)c1OC,108%
11,Cc1ccc(Nc2nc3c(s2)C2=CC[C@@H]4[C@H](CC[C@]5(C)C(=O)CC[C@@H]45)[C@@]2(C)CC3)cc1,32.3%
12,CC(C)(C)N(Cc1ccccc1)N=O,93.2%
13,CC[CH2][Pb]([CH2]CC)([CH2]CC)[O]C(=O)C(F)(F)F,-90.1% (active)
14,CCOC(=O)c1cnc(SCc2ccc(Cl)c(Cl)c2)nc1N1CC1,-3.19% (active)
15,C=CCC1(CC)C(=O)NC(=S)NC1=O,97.4%
16,CC12CCC(=O)C=C1CCC1C2CCC2(C)C(C(=O)COC(=O)Cc3ccc(N(CCCl)CCCl)cc3)CCC12 (stereo not given),64.1%
17,Nc1ccc(S(=O)(=O)F)cc1,107%
18,CC1=C(CN(O)C(N)=O)C2=C(C)C3(CC3)[C@@](C)(O)C(=O)C2=C1,-69.1% (active)
19,COS(=O)(=O)c1ccccc1,114%
20,CN(C)[C@@H]1C(=O)C(C(N)=O)=C(O)[C@@]2(O)C(=O)C3=C(O)c4c(O)ccc(Cl)c4[C@@](C)(O)[C@H]3C[C@@H]12,105% and 101%

row,Structure (SMILES),growth
1,CCCCCCCCCCCCCCCCCCOc1ccccc1COP(=O)(O)OOCC[N+](C)(C)C,-40.1% (active)
2,CC(CO)NC1CCCCC1 (stereo not given),107%
3,Nc1c(F)cc(-c2nc3cc(F)ccc3[se]2)cc1F,-39.8% (active)
4,COc1ccccc1/C=C(/C)[N+](=O)[O-],14.4% and 103%
5,CCOC(=O)Nc1cc(Cl)c([N+](=O)[O-])c(NC(=O)OCC)n1,87.2%
6,COc1ccc(Nc2ccnc3cc(Cl)ccc23)cc1CN(CCCl)CCCl,-58.6% (active)
7,COc1ccc(/C=C\c2cc(OC)c(OC)c(OC)c2)cc1OCC(=O)Nc1nc2ccc(F)cc2s1,37.3%
8,CN1C(=O)C23CC4(C56CC78SSC(CO)(C(=O)N7C5Nc5ccccc56)N(C)C8=O)c5ccccc5NC4N2C(=O)C1(CO)SS3 (stereo not given),-81.7% (active)
9,c1ccc(COc2ccc3[nH]cc(CCN(Cc4ccccc4)Cc4ccccc4)c3c2)cc1,87.9%
10,CCCCS(=O)(=O)Cl,104%
11,CC[C@H](C)[C@H](NC(=O)c1cnccn1)C(=O)N(C)[C@H](C[C@@H](OC(C)=O)c1nc(C(=O)N[C@@H](Cc2ccccc2)C[C@H](C)C(=O)OC)cs1)C(C)C,31.5%
12,[O-][n+]1ccccc1S,85.2%
13,COc1ccc(/C=C(/C)[N+](=O)[O-])cc1OC,-87.6% (active) and -87% (active)
14,COC(=O)[C@@H](C)C[C@H](Cc1ccccc1)NC(=O)c1csc(CC[C@H](C(C)C)N(C)C(=O)[C@@H](NC(=O)[C@H]2CCCCN2C)C(C)C)n1,8.45% (active)
15,CC12CCC(=O)C=C1C(O)CC1C2CCC2(C)C(O)CCC12 (stereo not given),104%
16,COC(=O)CC[C@H](Cc1ccccc1)NC(=O)c1csc([C@@H](C[C@H](C(C)C)N(C)C(=O)[C@@H](NC(=O)[C@H]2CCCCN2C)C(C)C)OC(C)=O)n1,66.9%
17,O=C(O)C(O)c1ccc(Cl)cc1 (stereo not given),84.9% and 112%
18,OCCNC(Cc1ccccc1)c1ccc2c(c1)OCO2 (stereo not given),97.7%
19,CN1CC(CNC(=O)OCc2ccccc2)CC2c3cccc4c3c(cn4C)CC21 (stereo not given),-42.6% (active)
20,O=C(Nc1ccc([As]=[As]c2ccc(NC(=O)c3ccccc3)cc2)cc1)c1ccccc1 (stereo not given),-74.8% (active)
